# BH1578 lux ind: inducers of Vibrio cholerae quorum light production without autoinducers, primary screen, BH1578 luxS cqsA deficient, single point | V. cholerae BH1578 lux reporter, luminescence, 6 h | activation, % at 18.7 µM | hit rate 0.16% among 350,000 | AID 588436, 2011; in the data active = activation mostly above about 9.7%, no sharp cut-off
# BioA inh-1: M. tuberculosis BioA enzyme inhibitors, primary screen, biochemical, plate reader, single point, HTS. AID 602481, 2012. 7,8-diaminopelargonic acid synthase BioA (Mycobacterium tuberculosis). inhibition, % at 9.99 µM. hit rate 0.096% among 360,000. purified M. tuberculosis BioA enzyme; in the data active = inhibition above about 40%
# FadD28 FP inh: inhibitors of FadD28 bisubstrate probe binding, primary screen, biochemical, fluorescence polarization, single point; Mycobacterium tuberculosis FadD28 fatty-acid-AMP ligase; inhibition, % at 12.5 µM; hit rate 0.22% among 360,000; in the data active = inhibition above about 8.5%, passing the limit was not always enough
# TcdB inh: TcdB glycohydrolase inhibitors, primary screen, biochemical, single point, plate reader; Toxin B (Clostridioides difficile), P18177; TcdB glycohydrolase enzymatic assay; inhibition, % at 9.99 µM; hit rate 0.24% among 350,000; AID 652162, 2013; in the data active = inhibition above about 10%
# BioA inh-2: Mtb BioA enzyme inhibitors, dose response, biochemical, plate reader, cherry-pick samples, set 03. purified BioA enzyme. max activity, %. shares compounds with BioA inh-1. AID 651679, 2012. 310 tested, under 10 active;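 note: top concentration of the dilution series was 10 µM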
# Target sequence (P9WQ81 whole entry, looked up): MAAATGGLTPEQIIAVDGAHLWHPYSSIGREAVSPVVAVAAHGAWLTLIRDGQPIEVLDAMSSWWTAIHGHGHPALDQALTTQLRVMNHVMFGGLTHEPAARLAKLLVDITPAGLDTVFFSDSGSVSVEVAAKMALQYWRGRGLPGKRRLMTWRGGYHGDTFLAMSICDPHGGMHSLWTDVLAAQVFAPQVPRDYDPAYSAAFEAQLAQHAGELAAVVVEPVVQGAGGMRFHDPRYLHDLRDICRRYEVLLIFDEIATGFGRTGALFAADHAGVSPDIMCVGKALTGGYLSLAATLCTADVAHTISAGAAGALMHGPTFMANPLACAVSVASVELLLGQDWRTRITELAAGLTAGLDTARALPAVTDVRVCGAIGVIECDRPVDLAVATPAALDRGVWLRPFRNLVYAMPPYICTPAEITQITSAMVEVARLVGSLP
# HepG2 tox 2: cytotoxicity in HepG2 cells, dose response, cytotoxicity control, cell-based, plate reader, cherry-pick, two tests; 310 tested, under 10 active; max activity, %; shares compounds with BioA inh-1
# NIH3T3 tox 5: cytotoxicity in NIH3T3 fibroblasts, dose response, cytotoxicity control, cell-based, plate reader, cherry-pick, two tests | AID 651900, 2012 | shares compounds with BioA inh-1 | 310 tested, under 10 active | activity change, negative = cytotoxicity, % at 26 µM
# The depositor's hits bear a star; i = inactive; · = not tested or not shown; [ ] = remark or other dose. In the library only some 0.54% were active in any assay of this set; here they are far more common. Unless noted, the rule behind the calls is not given here.
SMILES,BH1578 lux ind,BioA inh-1,FadD28 FP inh,TcdB inh,BioA inh-2,HepG2 tox 2,NIH3T3 tox 5
CCOC(=O)C1(CCc2ccccc2)CCN(C(=O)CN2CCOC2=O)CC1,-4,59*,-1,0,-4,23,9
COc1ccc(S(=O)(=O)/N=C2/NC(=O)/C(=C\c3ccco3)S2)cc1,0,·,8,·,·,·,·
Cc1nc(CN2CCC(c3ccccc3)CC2)cc(=O)[nH]1,0,·,0,0,·,·,·
CC(C)[C@H](NC(=O)c1cccc(S(=O)(=O)N2CCCC2)c1)c1nc2ccccc2[nH]1,·,3,0,·,·,·,·
COc1ccccc1S(=O)(=O)N1CC[C@@H]2[C@H](CO)Nc3ccc(-c4ccccc4)cc3[C@@H]21,·,43*,·,0,5,i,-4[23.5 µM]
O=C(C1CCOCC1)N1CC[C@@H]2[C@H](CO)Nc3ccc(Br)cc3[C@@H]21,·,72*,·,-3,9,i,1
C[C@@H]1CN([C@@H](C)CO)C(=O)c2cccc(NC(=O)Nc3ccc(F)cc3)c2O[C@H]1CN(C)C(=O)Nc1ccc2c(c1)OCO2,·,14,·,2,·,·,·
CCc1ccc(C(=O)Nc2ccc(OC)c(S(=O)(=O)N3CCOCC3)c2)cc1,0,·,-2,-2,·,·,·
COc1cccc(-c2ccc([C@H]3[C@H](CO)N4C(=O)CN(C(=O)C5CC5)C[C@@H]34)cc2)c1,·,·,·,0,·,·,·
C[C@@H]1CCCCO[C@@H](CN(C)C(=O)Nc2ccccc2)[C@H](C)CN([C@H](C)CO)C(=O)c2cc(NC(=O)C3CCCCC3)ccc2O1,·,0,·,-1,·,·,·
COc1ccccc1-c1ccc(Nc2ccc(C(=O)N3CCOCC3)cc2)nn1,-1,-2,0,·,·,·,·
CC(C)NC(=O)c1ccc(-c2cc(C(F)(F)F)ccc2Cl)o1,-2,-1,0,·,·,·,·
CCc1ccc(C(=O)Nn2c(C)nc3ccccc3c2=O)cc1,-1,3,-1,7,·,·,·
CN1c2ccc(-c3cccc(F)c3)cc2[C@@H]2[C@@H](CCN2C(=O)c2ccncc2)[C@H]1CO,·,50*,·,·,6,i,-3[23.5 µM]
O=C(Nc1cccnc1)c1ccc(Cl)c(Cl)c1,-1,60*,0,2,-6,13,2
CCCCOC(=O)Nc1ccc(S(=O)(=O)Nc2cc(C)nc(C)n2)cc1,0,-1,0,2,·,·,·
CCC(=O)N1CC[C@@H]2[C@H]1c1cc(-c3cccc(F)c3)ccc1N(C)[C@H]2CO,·,42*,·,·,-5,i,-2
O=C(C[n+]1cc(-c2ccc(Cl)c(Cl)c2)n2c1CCC2)N1c2ccccc2Sc2ccccc21,0,·,-11,·,·,·,·
CC(=O)N1CC[C@@H]2[C@@H](CO)N(C)c3ccc(-c4cccc(F)c4)cc3[C@@H]21,·,56*,·,7,3,i,-4
CO[C@@H]1CN(C)C(=O)c2ccc(NC(=O)NC(C)C)cc2OC[C@H](C)N(CCC(F)(F)F)C[C@@H]1C,·,1,·,1,·,·,·
C[C@H](CO)N1C[C@H](C)[C@H](CN(C)C(=O)Nc2ccc(F)cc2)Oc2ccc(N(C)C)cc2CC1=O,·,-2,·,-5,·,·,·
O=C(O)CSc1ncnc2scc(-c3ccc(Br)cc3)c12,-1,45*,-1,2,-6,19,-3
COc1ccc(NC(=O)c2ccc(Cl)nc2)cc1S(=O)(=O)N1CCOCC1,i,59*,-3,0,-9,-14,-4
O=C(COC(=O)c1ccc(S(=O)(=O)N2CCCC2)cc1)Nc1ccccc1,-2,-6,0,0,·,·,·
COc1ccc(-c2nc(N)ncc2-c2ccccc2)c(O)c1,-2,·,0,0,·,·,·
SMILES,BH1578 lux ind,BioA inh-1,FadD28 FP inh,TcdB inh,BioA inh-2,HepG2 tox 2,NIH3T3 tox 5
Nn1c(SCCOc2ccccc2)nnc1-c1cccnc1,i,74*,0,1,3,-8,-5
O=C(C[n+]1cc(-c2ccc(Cl)cc2)n2c1CCC2)N1c2ccccc2Sc2ccccc21,i,61*,-2,·,-6,-11,0
CC(=O)c1ccc(NC(=O)CN2CCN(c3ccccc3)CC2)cc1,i,55*,-3,-1,-6,9,-3
Nn1c(SCc2nc3ccccc3[nH]2)nnc1-c1cccnc1,i,59*,-6,·,-8,-6,1
COc1ccccc1NC(=O)N[C@@H]1CC[C@H](CCn2cc(-c3cccnc3)nn2)O[C@H]1CO,·,57*,·,0,5,i,-9
CC(=O)c1ccc(NC(=O)COC(=O)Cc2ccsc2)cc1,i,47*,1,1,-6,12,-3
COc1ccc(CCN(C)c2ccc(C(N)=O)cc2[N+](=O)[O-])cc1OC,1,49*,0,1,-8,-12,-9
Cc1ccc(-n2ncc3c2CC(C)(C)CC3NC(=O)CCc2cccnc2)cc1 (configuration not stated),i,45*,-1,2,-8,-12,7
O=c1oc2cc(O)c(Cl)cc2c2ccccc12,i,1,-2,·,·,·,·
N=C1c2ccccc2CN1NC(=O)C1CC1,i,·,1,·,·,·,·
C[C@H]1CCCCO[C@H](CN(C)C(=O)Nc2ccccc2)[C@@H](C)CN([C@@H](C)CO)C(=O)c2cc(N(C)C)ccc2O1,·,-1,·,-23,·,·,·
CC(=O)N1CCN(c2ccc([N+](=O)[O-])cc2C=C2C(=O)NC(=O)NC2=O)CC1,0,44*,-2,·,-6,14,8
O=C(N[C@H]1CC[C@@H](CCn2cc(C3(O)CCCC3)nn2)O[C@H]1CO)C1CC1,·,-2,·,0,·,·,·
CO[C@H]1CN(C)C(=O)c2ccc(NC(C)=O)cc2OC[C@@H](C)N(C(=O)c2ccc(F)cc2)C[C@H]1C,·,50*,·,0,10,i,-5
COc1ccc(-c2nc3ccc(Cl)cn3c2Cc2ccccc2)cc1OC,·,70*,-6,2,-9,-13,-7
CCCNC(=O)Nc1ccc2c(c1)C(=O)N(C)C[C@@H](OC)[C@@H](C)CN(C(C)=O)[C@H](C)CO2,·,0,·,-1,·,·,·
CC(C)(C)c1cc(C(=O)Nc2cccnc2)cc(C(=O)Nc2cccnc2)c1,i,45*,-4,0,4,11,8

# Compound activity: PubChem BioAssay, Broad Institute
